The results in this text go back to PubChem BioAssay (EPA / NIEHS).

Experiment [1] addresses Nuclear receptor subfamily 1 group I member 3 (Homo sapiens) (UniProt Q14994). The experiment in a line: ATG_CAR_TRANS: Attagene TRANS-FACTORIAL HepG2 Assay for human Constitutive Androstane Receptor (CAR) (AID 2282969).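 Further: activators raise reporter mRNA above DMSO so AC50 marks induction.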 Conditions: HepG2 Attagene TRANS-FACTORIAL CAR reporter. Summed up:
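Steps: transient transfection of HepG2 with multiple GAL4-UAS reporter units; 24 h compound incubation; RNA isolation, RT-PCR, 6-FAM primer extension, HpaI digest; capillary electrophoresis. Gain-of-signal relative to DMSO negative control.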

Experiment [2] concerns the target X-box-binding protein 1 (Homo sapiens) (UniProt P17861). Put plainly: ATG_Xbp1_CIS: Attagene CIS-FACTORIAL HepG2 Assay for human X-box Binding Protein 1 (XBP1) (AID 2282972; active means hit-call score of the fitted dose curve at least 0.9, where 1 is the maximum; inactive means score below 0.9). To be noted: HepG2 XBP1 cis-element reporter, Attagene multiplex; actives raise or lower the signal. The method, boiled down: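 Read-out: fluorescent reporter mRNA fragments resolved by capillary electrophoresis after RT-PCR. Human HepG2 liver cells carried transfected cis-promoter reporter units and were exposed to chemicals for 24 hours. Gain or loss of signal fitted relative to DMSO baseline.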

Experiment [3] in a line: ATG_M_19_TRANS: Attagene TRANS-FACTORIAL HepG2 Assay for M19 Transcription Factor (Internal Marker) (AID 2282974). Conditions: HepG2 Attagene TRANS-FACTORIAL M19 internal marker reporter. Summed up:
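HepG2 cells transiently transfected with multiple GAL4-UAS reporter transcription units were exposed to chemicals for 24 h. Reporter mRNA was read by RT-PCR, 6-FAM primer extension, HpaI digestion and capillary electrophoresis; gain of signal fitted relative to DMSO.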

Experiment [4] concerns the target Glucocorticoid receptor (Homo sapiens) (UniProt P04150). Put plainly: ATG_GR_TRANS: Attagene TRANS-FACTORIAL HepG2 Assay for human Glucocorticoid Receptor (GR) (AID 2282978).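 Further: activators score as hits since higher reporter transcript over DMSO is fitted.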 To be noted: HepG2 Attagene TRANS GR reporter, mRNA transcription. Summed up:
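HepG2 cells transiently transfected with multiplexed reporter units in which chimeric NR-GAL4 proteins drive GAL4-UAS reporters; 24 h compound exposure. Reporter mRNA measured by RT-PCR, 6-FAM labelling, HpaI digestion and capillary electrophoresis; gain-of-signal fitted versus DMSO.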

Experiment [5] addresses Estrogen receptor (Homo sapiens) (UniProt P03372). The experiment in a line: ATG_ERa_TRANS: Attagene TRANS-FACTORIAL HepG2 Assay for human Estrogen Receptor alpha (ERa) (AID 2282970). To be noted: HepG2 Attagene TRANS ERa GAL4 reporter, mRNA. The method, boiled down:
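Transfected HepG2 cells carrying GAL4-UAS-driven reporter units were dosed for 24 hours. Total RNA was reverse-transcribed, reporter sequences PCR-amplified, FAM-labelled, HpaI-digested and resolved by capillary electrophoresis. Increases over DMSO control defined activity.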

In experiment [6] the target is Steroid hormone receptor ERR1 (Homo sapiens) (UniProt P11474). The experiment in a line: ATG_ERRa_TRANS: Attagene TRANS-FACTORIAL HepG2 Assay for human Estrogen-Related Receptor alpha (ERRa) (AID 2282971). Conditions: HepG2 Attagene TRANS reporter, ERRa transactivation. Summed up:
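HepG2 cells were transiently transfected with multiple GAL4-UAS reporter units, then dosed with compound for 24 h. Total RNA was reverse-transcribed, reporter cDNA PCR-amplified and fluorescently labelled, and fragments resolved by capillary electrophoresis; induction was compared with DMSO.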

The target in experiment [7] is Bile acid receptor (Homo sapiens) (UniProt Q96RI1). The experiment in a line: ATG_FXR_TRANS: Attagene TRANS-FACTORIAL HepG2 Assay for Farnesoid X Receptor (FXR) (AID 2282979).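 Further: hits raise reporter mRNA above DMSO so AC50 marks FXR activation.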 Conditions: HepG2 Attagene TRANS FXR-GAL4 reporter transcription. The method, boiled down:
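Chimeric FXR-GAL4 activity in transiently transfected human HepG2 liver cells is scored as induction of reporter mRNA after 24 h of dosing. Detection uses RT-PCR with fluorescent labelling and capillary electrophoresis, with DMSO serving as baseline.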

Experiment [8] concerns the target Oxysterols receptor LXR-alpha (Homo sapiens) (UniProt Q13133). The experiment in a line: ATG_LXRa_TRANS: Attagene TRANS-FACTORIAL HepG2 Assay for human Liver X Receptor alpha (LXRa) (AID 2282980). Conditions: HepG2 Attagene TRANS reporter, LXRa transactivation. Summed up: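 Transient HepG2 transfectants, 24 h dosing, RT-PCR/CE mRNA reporter quantitation; gain-of-signal vs DMSO.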

Experiment [9] has as its target Estrogen-related receptor gamma (Homo sapiens) (UniProt P62508). Put plainly: ATG_ERRg_TRANS: Attagene TRANS-FACTORIAL HepG2 Assay for human Estrogen-Related Receptor gamma (ERRg) (AID 2282977).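 Further: hits increase reporter signal over DMSO so potencies reflect activators.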 Conditions: HepG2 Attagene TRANS reporter, ERRg transactivation. The method, boiled down: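 Induction of reporter transcripts through a chimeric NR-Gal4 protein is quantified in transfected human HepG2 liver cells after 24 h chemical exposure, using RT-PCR with capillary electrophoresis detection and DMSO as baseline.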

Experiment [10] can be described thus: ATG_GAL4_TRANS: Attagene TRANS-FACTORIAL HepG2 Assay for GAL4 (Internal Marker) (AID 2282976). Conditions: HepG2 Attagene TRANS GAL4 internal marker reporter. Summed up:
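Fluorescence from capillary electrophoresis of labelled RT-PCR products quantifies reporter mRNA induction after 24 h dosing of HepG2 cells carrying transfected GAL4-UAS reporter transcription units. Vehicle DMSO serves as baseline.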

Each structure is given as a SMILES string. “And” between values parts separate entries of the source, which are not always exact repeats. Identical values can stand only once. Results filed as inconclusive are left out. A structure can be active in one record and inactive in another. The source made the active and inactive calls. How the source made its calls, unless noted: active means hit-call score of the fitted dose curve at least 0.9, where 1 is the maximum; inconclusive means response in the unintended direction; inactive means score below 0.9.

Oxysterols receptor LXR-alpha (Homo sapiens), sequence (Q13133 whole entry, looked up): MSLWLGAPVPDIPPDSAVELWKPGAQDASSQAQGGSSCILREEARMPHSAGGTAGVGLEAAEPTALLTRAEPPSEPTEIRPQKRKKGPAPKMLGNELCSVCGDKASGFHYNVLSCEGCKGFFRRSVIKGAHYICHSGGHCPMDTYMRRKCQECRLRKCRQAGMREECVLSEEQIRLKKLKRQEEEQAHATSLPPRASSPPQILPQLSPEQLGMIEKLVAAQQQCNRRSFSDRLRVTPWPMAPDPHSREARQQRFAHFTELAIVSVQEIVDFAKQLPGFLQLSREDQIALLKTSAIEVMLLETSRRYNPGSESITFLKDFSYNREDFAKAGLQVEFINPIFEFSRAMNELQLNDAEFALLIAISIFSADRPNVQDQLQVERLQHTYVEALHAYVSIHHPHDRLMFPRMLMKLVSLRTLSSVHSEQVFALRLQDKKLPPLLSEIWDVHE
Nuclear receptor subfamily 1 group I member 3 (Homo sapiens), sequence (Q14994 whole entry, looked up, the tested form may be a part): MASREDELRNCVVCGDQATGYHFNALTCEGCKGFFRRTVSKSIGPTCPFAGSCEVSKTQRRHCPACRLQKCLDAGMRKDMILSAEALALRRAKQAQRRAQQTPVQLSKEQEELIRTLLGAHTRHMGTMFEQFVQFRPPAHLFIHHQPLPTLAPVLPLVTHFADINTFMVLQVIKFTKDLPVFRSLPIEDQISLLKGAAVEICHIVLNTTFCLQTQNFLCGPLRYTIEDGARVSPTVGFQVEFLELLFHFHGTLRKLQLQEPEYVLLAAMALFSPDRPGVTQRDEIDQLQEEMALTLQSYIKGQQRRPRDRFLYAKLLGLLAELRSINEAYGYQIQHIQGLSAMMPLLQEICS
Steroid hormone receptor ERR1 (Homo sapiens), sequence (P11474 whole entry, looked up, the tested form may be a part): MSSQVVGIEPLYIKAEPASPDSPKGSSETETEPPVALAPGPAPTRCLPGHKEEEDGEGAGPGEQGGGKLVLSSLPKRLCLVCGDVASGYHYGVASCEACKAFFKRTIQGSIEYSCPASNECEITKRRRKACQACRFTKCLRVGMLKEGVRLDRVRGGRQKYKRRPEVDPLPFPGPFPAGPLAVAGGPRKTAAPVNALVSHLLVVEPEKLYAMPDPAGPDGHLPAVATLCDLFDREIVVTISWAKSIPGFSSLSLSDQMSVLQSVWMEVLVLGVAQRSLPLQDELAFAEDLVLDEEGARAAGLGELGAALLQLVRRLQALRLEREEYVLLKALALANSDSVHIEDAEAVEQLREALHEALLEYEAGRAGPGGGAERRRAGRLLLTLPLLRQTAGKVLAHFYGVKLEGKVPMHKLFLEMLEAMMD
Glucocorticoid receptor (Homo sapiens), sequence (P04150 whole entry, looked up, the tested form may be a part): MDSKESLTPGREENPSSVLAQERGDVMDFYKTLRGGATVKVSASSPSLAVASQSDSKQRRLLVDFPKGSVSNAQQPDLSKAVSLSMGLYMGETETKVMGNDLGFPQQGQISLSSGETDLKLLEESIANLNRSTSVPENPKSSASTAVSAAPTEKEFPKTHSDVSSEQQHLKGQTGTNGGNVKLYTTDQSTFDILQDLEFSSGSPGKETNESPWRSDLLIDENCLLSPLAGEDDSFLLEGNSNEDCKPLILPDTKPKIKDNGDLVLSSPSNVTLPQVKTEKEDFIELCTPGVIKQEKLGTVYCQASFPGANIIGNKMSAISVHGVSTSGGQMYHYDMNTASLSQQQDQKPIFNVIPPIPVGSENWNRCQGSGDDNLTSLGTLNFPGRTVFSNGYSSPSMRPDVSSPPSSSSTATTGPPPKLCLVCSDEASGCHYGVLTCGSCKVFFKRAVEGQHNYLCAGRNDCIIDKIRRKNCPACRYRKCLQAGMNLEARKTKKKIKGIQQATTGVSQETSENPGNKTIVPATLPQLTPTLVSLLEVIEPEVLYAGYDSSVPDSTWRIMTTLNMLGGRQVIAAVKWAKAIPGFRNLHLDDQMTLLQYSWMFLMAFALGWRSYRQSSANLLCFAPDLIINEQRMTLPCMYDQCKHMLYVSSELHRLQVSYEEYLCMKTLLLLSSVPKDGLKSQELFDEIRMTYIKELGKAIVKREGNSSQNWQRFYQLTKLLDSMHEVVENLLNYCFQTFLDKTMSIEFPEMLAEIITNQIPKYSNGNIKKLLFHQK
Bile acid receptor (Homo sapiens), sequence (Q96RI1 whole entry, looked up, the tested form may be a part): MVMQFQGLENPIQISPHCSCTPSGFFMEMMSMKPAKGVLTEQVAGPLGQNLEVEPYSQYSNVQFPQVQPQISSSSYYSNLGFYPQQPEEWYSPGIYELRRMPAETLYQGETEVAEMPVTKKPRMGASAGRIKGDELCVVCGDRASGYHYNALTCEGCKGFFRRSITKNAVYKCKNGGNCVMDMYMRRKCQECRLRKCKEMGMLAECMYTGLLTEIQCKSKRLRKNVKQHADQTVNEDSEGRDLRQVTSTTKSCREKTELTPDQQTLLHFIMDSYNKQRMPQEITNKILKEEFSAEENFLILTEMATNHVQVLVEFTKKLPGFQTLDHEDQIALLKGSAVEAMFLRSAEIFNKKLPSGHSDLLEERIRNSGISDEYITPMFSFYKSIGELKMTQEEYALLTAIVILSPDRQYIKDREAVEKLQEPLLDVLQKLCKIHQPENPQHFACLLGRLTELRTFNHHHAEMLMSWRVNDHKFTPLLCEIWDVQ
X-box-binding protein 1 (Homo sapiens), sequence (P17861 whole entry, looked up, the tested form may be a part): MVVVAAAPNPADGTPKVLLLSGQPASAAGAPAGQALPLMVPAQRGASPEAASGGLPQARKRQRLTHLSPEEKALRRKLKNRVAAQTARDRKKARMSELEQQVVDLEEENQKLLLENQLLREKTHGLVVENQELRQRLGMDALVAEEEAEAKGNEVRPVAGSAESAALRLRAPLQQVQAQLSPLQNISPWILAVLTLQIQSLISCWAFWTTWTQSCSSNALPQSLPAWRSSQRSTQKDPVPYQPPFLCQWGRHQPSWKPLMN
Estrogen receptor (Homo sapiens), sequence (P03372 whole entry, looked up, the tested form may be a part): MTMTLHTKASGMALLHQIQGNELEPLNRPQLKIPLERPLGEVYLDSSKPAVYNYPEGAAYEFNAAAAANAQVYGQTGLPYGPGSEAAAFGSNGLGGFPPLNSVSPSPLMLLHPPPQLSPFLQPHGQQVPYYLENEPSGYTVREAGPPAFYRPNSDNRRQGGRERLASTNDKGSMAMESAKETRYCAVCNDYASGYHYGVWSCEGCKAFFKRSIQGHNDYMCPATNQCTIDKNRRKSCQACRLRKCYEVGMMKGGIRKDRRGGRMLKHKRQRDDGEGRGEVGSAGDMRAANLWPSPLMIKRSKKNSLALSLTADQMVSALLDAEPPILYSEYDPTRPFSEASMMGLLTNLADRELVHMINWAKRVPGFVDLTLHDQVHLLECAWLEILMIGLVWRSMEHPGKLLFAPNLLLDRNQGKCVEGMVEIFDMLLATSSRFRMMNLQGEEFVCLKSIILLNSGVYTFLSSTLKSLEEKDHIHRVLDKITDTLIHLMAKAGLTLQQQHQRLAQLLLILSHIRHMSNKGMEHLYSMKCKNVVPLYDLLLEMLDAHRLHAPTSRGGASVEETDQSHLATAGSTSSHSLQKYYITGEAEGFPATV
Estrogen-related receptor gamma (Homo sapiens), sequence (P62508 whole entry, looked up, the tested form may be a part): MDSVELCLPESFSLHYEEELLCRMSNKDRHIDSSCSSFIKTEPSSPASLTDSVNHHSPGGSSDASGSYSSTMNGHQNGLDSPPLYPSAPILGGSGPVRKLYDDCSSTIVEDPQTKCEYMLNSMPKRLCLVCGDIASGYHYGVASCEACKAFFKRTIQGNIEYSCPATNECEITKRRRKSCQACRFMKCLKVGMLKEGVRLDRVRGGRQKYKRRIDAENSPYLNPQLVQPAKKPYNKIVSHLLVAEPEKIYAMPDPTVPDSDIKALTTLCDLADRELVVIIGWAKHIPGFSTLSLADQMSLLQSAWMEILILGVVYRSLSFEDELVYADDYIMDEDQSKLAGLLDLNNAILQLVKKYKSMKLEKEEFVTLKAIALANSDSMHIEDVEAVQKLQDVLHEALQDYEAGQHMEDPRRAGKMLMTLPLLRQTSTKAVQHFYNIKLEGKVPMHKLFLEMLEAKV

Consider `O=S(=O)(O)c1ccc2cc(O)ccc2c1`, for which the outcome in experiment [1], in experiment [2], in experiment [3] and in experiment [4] was inactive.
For `O=C(F)C(F)(F)C(F)(F)C(F)(F)C(F)F`, the compound was classed as inactive in experiment [5], in [6], in experiment [2], in [3], in experiment [4] and in experiment [7]. The call in experiment [8] was inactive.
For orientation: AC50 means the midpoint of the concentration-response curve, whichever way the signal moves. Turning to `CC1CCC(CO)CC1` (stereo not given), in experiment [5], the concentration at half-maximal activity (AC50) is 62.4 µM (active). Also, the call in experiment [5], in experiment [2], in [3] and in experiment [4] was inactive.
Take `O=C(c1cc(O)c(O)c(O)c1)c1ccc(O)c(O)c1O`: the outcome in experiment [1], in experiment [2], in experiment [9], in experiment [4], in experiment [7] and in experiment [8] was inactive.
On to `FCOC(C(F)(F)F)C(F)(F)F`, for which the compound was classed as inactive in [1], in [2], in experiment [3], in experiment [10], in experiment [4] and in experiment [7].
Take `O=C1OC2(c3ccccc31)c1cc(I)c(O)c(I)c1Oc1c2cc(I)c(O)c1I`: the call in experiment [1], in experiment [2], in experiment [3], in [10], in [9] and in experiment [8] was inactive.
With `O=C(O)C(=O)O`, the call in [1], in [2], in experiment [3], in experiment [10], in experiment [4] and in experiment [8] was inactive.
`CC1CNCC(C)O1` (stereo not given): the compound was classed as inactive in experiment [1], in experiment [2], in [10], in [4], in [7] and in [8].
In the case of `FC(F)(F)C(F)(F)C(F)(F)C(F)(F)I`, the compound was called inactive in experiment [5], in [6], in experiment [2], in experiment [3] and in experiment [7].
`CC1CCC(C(=O)O)CC1` (stereo not given): the call in experiment [5], in experiment [6], in experiment [2], in experiment [3], in [9] and in experiment [4] was inactive. The result in experiment [7] and in [8] was inactive.
For `FC(F)(F)C1(F)C(F)(F)C(F)(F)C(F)(F)C(F)(C(F)(F)F)C1(F)F` (stereo not given), the outcome in experiment [5], in experiment [6], in [2], in experiment [10], in [4] and in experiment [7] was inactive.
Take `O=CC(F)(F)C(F)(F)C(F)(F)C(F)F`: the result in experiment [5], in [6], in [2], in experiment [10], in experiment [9] and in experiment [4] was inactive. The result in experiment [7] and in [8] was inactive.
On to `C=CC(F)(F)C(F)(F)C(F)(F)C(F)(F)F`, for which the result in [1], in experiment [2], in experiment [9] and in [7] was inactive.
For the compound `COC(O)c1ccccc1` (stereo not given), the AC50 in experiment [5] is 56.7 µM (active). Further, the result in [6], in experiment [2], in experiment [9], in [4] and in experiment [7] was inactive.
Regarding `c1cc[nH]c1`, the compound was classed as inactive in [5], in experiment [6], in [2], in experiment [10] and in experiment [4].
For `NCc1cccc(CN)c1`, the outcome in [1], in experiment [2], in [3], in experiment [10], in experiment [4] and in [7] was inactive. Also, the compound was classed as inactive in [8].
As for `FC1(F)C=CC(F)(F)C1(F)F`, the outcome in experiment [5], in experiment [6], in [2], in experiment [3], in experiment [9] and in experiment [4] was inactive. The outcome in experiment [7] and in experiment [8] was inactive.
In the case of `O=C(C=C(O)C(F)(F)F)C(F)(F)F`, the compound was called inactive in [5], in experiment [6], in experiment [2], in experiment [3], in experiment [10] and in experiment [4]. The compound was called inactive in [7].
As for `CCc1cccc(CC)c1NC(=O)C(=O)O`, the result in experiment [1], in [2], in experiment [3], in [9], in experiment [4] and in experiment [7] was inactive. Also, the compound was classed as inactive in experiment [8].
With `C=C(c1ccc(C(=O)O)cc1)c1cc2c(cc1C)C(C)(C)CCC2(C)C`, the concentration at half-maximal activity (AC50) in experiment [5] is 31.2 µM (active); in experiment [2], 16.9 µM (active). The outcome in [5], in experiment [6], in experiment [2], in experiment [3], in experiment [4] and in [8] was inactive.
Consider `CC(C)(C)c1ccc(O)c(O)c1`, for which the outcome in experiment [1], in [2], in [3], in experiment [10], in experiment [4] and in experiment [7] was inactive. In [8], the compound was called inactive.
On to `Cc1cc(C(C)(C)C)c(O)c(C(C)(C)C)c1`, for which the outcome in [1], in experiment [3], in experiment [7] and in [8] was inactive. The AC50 in [2] is 33.4 µM (active) and 89.6 µM (active); in [4], 100 µM (active).
With `CC(=O)Nc1ccc(S(N)(=O)=O)cc1`, the result in [5], in [6], in [2], in [3], in [10] and in experiment [4] was inactive. For the same compound, the compound was called inactive in experiment [7] and in [8].
On to `FC(F)(F)C1(F)C(F)(F)C(F)(F)C(F)(F)C1(F)F`, for which the compound was classed as inactive in [5], in [6], in [2], in experiment [3], in [10] and in [4]. Also, the compound was called inactive in experiment [7].
Regarding `COC1=CC(=O)C[C@@H](C)[C@]12Oc1c(Cl)c(OC)cc(OC)c1C2=O`, the outcome in [5], in [2], in experiment [3], in experiment [4], in experiment [7] and in experiment [8] was inactive.
As for `CCC(=O)O`, the result in experiment [5], in experiment [2], in experiment [3] and in experiment [4] was inactive.
As to `Cc1cc(Cc2cc(C)cc(C(C)(C)C)c2O)c(O)c(C(C)(C)C)c1`, the call in experiment [5], in [3], in experiment [7] and in [8] was inactive. The AC50 in [2] is 25 µM (active).
In the case of `N=C(N)c1ccc(OCCCCCOc2ccc(C(=N)N)cc2)cc1`, the half-maximal activity concentration (AC50) in experiment [5] is 23.5 µM (active); in [2] it was 48.1 µM (active). In addition, the compound was classed as inactive in experiment [10] and in experiment [4].
Turning to `CCCCCCCCCCCC(=O)NCCCN(C)C`, the result in experiment [5] and in [3] was inactive. Also, the AC50 in experiment [2] was 19.1 µM (active).
`COc1ccccc1NC(=O)c1cc2ccccc2cc1O`: the outcome in experiment [5], in experiment [9], in [7] and in [8] was inactive. Moreover, in experiment [2], the AC50 is 25.8 µM (active).
